Reference: PubChem BioAssay
Active and inactive are the calls of the source.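 The calls were made as follows, unless noted: active = inhibition at or above 50% at 10 µM; inactive = inhibition below 50%.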

Assay: blockers of RIG-like receptor reporter activation – cell-based, Sendai virus stimulus, luciferase, 10K MLSCN set, TLR/RLR signaling modifier project, primary screen (AID 602276);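 also: firefly luciferase from ISG56 promoter only with Renilla not read in this screen; 0% = Sendai virus plus DMSO and 100% = medium plus DMSO without virus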
Conditions: HEK293 RL24 IRF3 luciferase reporter, at 10 µM, stronger effect = higher value

inhibition, inactive:
CCOc1ccc2nc(SCc3ccc(C(=O)OC)o3)[nH]c2c1 8.32%, Cc1cc(C)nc(SCC(=O)Nc2ncc3c(n2)CCCC3=O)n1 6.63%, O=C(Cn1cc2c(n1)CCCC2)NCCc1ccccc1 5.6%, COc1ccc(-c2nnc(SCC(=O)Nc3sc4c(c3C#N)CCC4)n2CC2CCCO2)cc1 (stereo not given) 7.87%, O=C1c2ccccc2S(=O)(=O)N1Cc1nnc(-c2ccccc2Br)o1 16.6%, O=C(CCc1ccccc1)Nc1ccncc1 -2.19%, CCCc1nnc(NC(=O)CCC(=O)N2CCN(CCOc3ccc(C)cc3)CC2)s1 0.418%, O=C(/C=C1\NC2(CCCC2)Cc2ccccc21)N1CCOCC1 14.1%, Cn1cnc(S(=O)(=O)NCc2cccs2)c1 -2.25%, CCOC(=O)c1oc2cccc(OC(C)=O)c2c1C -33.6%, CCC(C)(C)NC(=O)CN(Cc1ccc2c(c1)OCO2)C(=O)CCC(=O)Nc1ccccn1 12.5%, Cc1ccc(C(=O)NC(Cc2c[nH]c3ccccc23)C(=O)O)o1 (stereo not given) -7.86%, Nc1cc(CN2C(=O)c3ccccc3C2=O)cc(Cl)c1O 12.8%, O=S(=O)(Nc1nc2ccccc2nc1NCc1ccco1)c1cccs1 14.7%, COc1ccc(S(=O)(=O)Nc2cc(C)on2)cc1OC 7.69%, O=C(CSc1nccn1Cc1ccccc1)Nc1nccs1 -30.1%, Nc1cc(=O)[nH]c(SCC(=O)Nc2ccc(Br)cc2)n1 1.99%, CCN(CCCNC(=O)CC1Oc2ccc(C)cc2NC1=O)Cc1ccccc1 (stereo not given) -5.16%, O=C(OCCN(CCOC(=O)c1ccncc1)S(=O)(=O)c1cccs1)c1ccncc1 7.42%, CCc1c(C)c2ccc(OCC(=O)OC)cc2oc1=O 12.5%, COc1ccccc1-n1c(C)nnc1SCC(=O)Nc1cccc(C(C)=O)c1 17.5%, O=C(CCNS(=O)(=O)c1ccc(Cl)cc1)NCc1ccccn1 17.1%, O=C1CC(Cc2ccccc2)C(=O)N1CCCn1ccnc1 (stereo not given) 17.7%, CSc1ccccc1NC(=O)c1cnc2n(c1=O)CCS2 5.22%, COc1ccc(C(=O)NCc2ccccc2OC)cc1 -2.6%, O=C(CSc1nnc(-c2ccc(Br)o2)n1Cc1ccccc1)c1ccccc1F 6.04%, Cc1ccc(/C=c2\s/c(=C(/C#N)C(=O)N3CCCC3)n(Cc3ccco3)c2=O)s1 16.4%, O=C(NCc1ccccn1)c1cc(-n2cnnc2)ccc1Cl 2.94%, O=C(c1ccc2c(c1)OCO2)N1CCCN(C(=O)c2ccc3c(c2)OCO3)CC1 15.7%, Cc1ccc(NC(=O)CCC(=O)O)cc1F 16.4%, COc1cc2c(N3CCOCC3)cc(O)c(CC(=O)Nc3ccccc3)c2cc1OC -3.63%, O=C(NCc1cccnc1)C1CCCN(S(=O)(=O)c2ccc(Cl)cc2)C1 (stereo not given) -7.82%, CCn1cc(C(=O)N2CCOCC2)c(=O)c2cc(S(=O)(=O)N(C)C3CCCCC3)ccc21 12.2%, CC(C)N(C(=O)CSc1nnc(NC(=O)C2CCC2)s1)C(C)C 17.8%, Cc1ccc(CCSCC(=O)O)cn1 4.3%, COc1cc(OC)cc(C(=O)N2c3ccc(F)cc3CCC2C)c1 (stereo not given) 12.9%, O=C(CN1C(=O)c2ccccc2S1(=O)=O)NCc1ccccc1Cl 9.36%, CC(C)[C@H](NC(=O)OC(C)(C)C)c1nnc(SCC(=O)Nc2ccc(Br)cc2)o1 2.98%, O=C(NCc1cccs1)C1CC(=O)N(C2CCCC2)C1 (stereo not given) -9.61%, O=C(Nc1ccc2snnc2c1)N1CCN(c2ccccc2)CC1 4.94%

Assay: TLR3 IRF3 reporter activation blockers – cell-based, poly I:C stimulus, luciferase, 10K MLSCN set, primary screen (AID 602277;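 active = inhibition of the reporter signal at or above 50%; inactive = inhibition below 50%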)
Conditions: HEK293-TLR3 RL24 IRF3 luciferase reporter, at 10 µM, stronger effect = higher value

inhibition, inactive:
CCOc1ccc2nc(SCc3ccc(C(=O)OC)o3)[nH]c2c1 -5.74%, Cc1cc(C)nc(SCC(=O)Nc2ncc3c(n2)CCCC3=O)n1 11.4%, O=C(Cn1cc2c(n1)CCCC2)NCCc1ccccc1 31.9%, COc1ccc(-c2nnc(SCC(=O)Nc3sc4c(c3C#N)CCC4)n2CC2CCCO2)cc1 (stereo not given) 15.5%, O=C1c2ccccc2S(=O)(=O)N1Cc1nnc(-c2ccccc2Br)o1 20.8%, O=C(CCc1ccccc1)Nc1ccncc1 11.2%, CCCc1nnc(NC(=O)CCC(=O)N2CCN(CCOc3ccc(C)cc3)CC2)s1 10.9%, O=C(/C=C1\NC2(CCCC2)Cc2ccccc21)N1CCOCC1 16.1%, Cn1cnc(S(=O)(=O)NCc2cccs2)c1 6.69%, CCOC(=O)c1oc2cccc(OC(C)=O)c2c1C -89.8%, CCC(C)(C)NC(=O)CN(Cc1ccc2c(c1)OCO2)C(=O)CCC(=O)Nc1ccccn1 21.6%, Cc1ccc(C(=O)NC(Cc2c[nH]c3ccccc23)C(=O)O)o1 (stereo not given) 22.8%, Nc1cc(CN2C(=O)c3ccccc3C2=O)cc(Cl)c1O 36.4%, O=S(=O)(Nc1nc2ccccc2nc1NCc1ccco1)c1cccs1 14.6%, COc1ccc(S(=O)(=O)Nc2cc(C)on2)cc1OC 12.8%, O=C(CSc1nccn1Cc1ccccc1)Nc1nccs1 -82.1%, Nc1cc(=O)[nH]c(SCC(=O)Nc2ccc(Br)cc2)n1 4.12%, CCN(CCCNC(=O)CC1Oc2ccc(C)cc2NC1=O)Cc1ccccc1 (stereo not given) 30.7%, O=C(OCCN(CCOC(=O)c1ccncc1)S(=O)(=O)c1cccs1)c1ccncc1 11.5%, CCc1c(C)c2ccc(OCC(=O)OC)cc2oc1=O 18.6%, COc1ccccc1-n1c(C)nnc1SCC(=O)Nc1cccc(C(C)=O)c1 13.3%, O=C(CCNS(=O)(=O)c1ccc(Cl)cc1)NCc1ccccn1 21.6%, O=C1CC(Cc2ccccc2)C(=O)N1CCCn1ccnc1 (stereo not given) 25%, CSc1ccccc1NC(=O)c1cnc2n(c1=O)CCS2 -12.4%, COc1ccc(C(=O)NCc2ccccc2OC)cc1 -7.58%, O=C(CSc1nnc(-c2ccc(Br)o2)n1Cc1ccccc1)c1ccccc1F 18.1%, Cc1ccc(/C=c2\s/c(=C(/C#N)C(=O)N3CCCC3)n(Cc3ccco3)c2=O)s1 -21.1%, O=C(NCc1ccccn1)c1cc(-n2cnnc2)ccc1Cl 10.6%, O=C(c1ccc2c(c1)OCO2)N1CCCN(C(=O)c2ccc3c(c2)OCO3)CC1 28.5%, Cc1ccc(NC(=O)CCC(=O)O)cc1F 24.4%, COc1cc2c(N3CCOCC3)cc(O)c(CC(=O)Nc3ccccc3)c2cc1OC 7.05%, O=C(NCc1cccnc1)C1CCCN(S(=O)(=O)c2ccc(Cl)cc2)C1 (stereo not given) -2.22%, CCn1cc(C(=O)N2CCOCC2)c(=O)c2cc(S(=O)(=O)N(C)C3CCCCC3)ccc21 28.4%, CC(C)N(C(=O)CSc1nnc(NC(=O)C2CCC2)s1)C(C)C 25.1%, Cc1ccc(CCSCC(=O)O)cn1 0.219%, COc1cc(OC)cc(C(=O)N2c3ccc(F)cc3CCC2C)c1 (stereo not given) 21.8%, O=C(CN1C(=O)c2ccccc2S1(=O)=O)NCc1ccccc1Cl 22.5%, CC(C)[C@H](NC(=O)OC(C)(C)C)c1nnc(SCC(=O)Nc2ccc(Br)cc2)o1 28.3%, O=C(NCc1cccs1)C1CC(=O)N(C2CCCC2)C1 (stereo not given) -21.8%, O=C(Nc1ccc2snnc2c1)N1CCN(c2ccccc2)CC1 -57.8%
